Calls of active or inactive are those of the source. Calls follow the shape of the dose curve; as a rule, active = well fitted curve in the direction sought with a large enough effect; inconclusive = small, poorly fitted or top-dose-only effect, or effect the other way, or another doubt; inactive = no such curve, though single readings can be large or run the other way.
Assay: Inducers of the Endoplasmic Reticulum Stress Response (ERSR) in human glioma: Validation (AID 504836); also: 0% is about no effect
Conditions: human glioma cells, ER stress response reporter; series mostly up to 38.3 µM; activation: at the top concentration
Method in brief: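 ERSR induction read as luciferase luminescence (Bright-Glo, 10 min at room temperature) in stably transfected human U87-MG glioma cells exposed to compounds for 16 h, using GRP78 as sensor.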

SMILES	activation
COC(=O)C1=C(C)NC(C)=C(C(=O)OCCN(C)Cc2ccccc2)C1c1cccc([N+](=O)[O-])c1 (stereo not given)	-4.69% (inactive)
CN(C)CC[C@@H](c1ccc(Br)cc1)c1ccccn1	-4% (inactive)
Oc1ccc(C2CNCCc3c2cc(O)c(O)c3Cl)cc1 (stereo not given)	-1.93% (inactive)
CC(C)(C(=O)O)c1ccc(C(O)CCCN2CCC(C(O)(c3ccccc3)c3ccccc3)CC2)cc1 (stereo not given)	-0.403% (inactive)
CC(C)NCC(O)COc1cccc2[nH]ccc12 (stereo not given)	-3.11% (inactive)
CC(=O)[C@]1(O)Cc2c(O)c3c(c(O)c2[C@@H](O[C@H]2C[C@H](N)[C@H](O)[C@H](C)O2)C1)C(=O)c1ccccc1C3=O	-7.63% (inactive)
CN1CCN(CCCN2c3ccccc3Sc3ccc(C(F)(F)F)cc32)CC1	-0.484% (inactive)
CCOC(=O)C1=C(C)NC(C)=C(C(=O)OC)C1c1cccc(Cl)c1Cl (stereo not given)	0.412% (inactive)
Cc1cn([C@H]2C=C[C@@H](CO)O2)c(=O)[nH]c1=O	-2.53% (inactive)
CN1CCN(C2=Nc3cc(Cl)ccc3Nc3ccccc32)CC1	-0.248% (inactive)
Cc1[nH]c(=O)c(C#N)cc1-c1ccncc1	-2.85% (inactive)
CN(C)CCCN1c2ccccc2Sc2ccc(Cl)cc21	2.13% (inactive)
COc1cc(Cc2cnc(N)nc2N)cc(OC)c1OC	-3.01% (inactive)
NC[C@H](O)c1ccc(O)c(O)c1	-3.09% (inactive)
COc1cc2nc(N3CCN(C(=O)C4CCCO4)CC3)nc(N)c2cc1OC (stereo not given)	1.66% (inactive)
Cc1ccc(S(=O)(=O)NC(=O)NN2CCCCCC2)cc1	-3.97% (inactive)
CN/C(=C\[N+](=O)[O-])NCCSCc1ccc(CN(C)C)o1	0.197% (inactive)
COc1ccccc1OCC(O)CN1CCN(CC(=O)Nc2c(C)cccc2C)CC1 (stereo not given)	1.07% (inactive)

SMILES	activation
CC1(C)NC(=O)N(c2ccc([N+](=O)[O-])c(C(F)(F)F)c2)C1=O	-5.72% (inactive)
CC1=C(/C=C/C(C)=C/C=C/C(C)=C/C(=O)Nc2ccc(O)cc2)C(C)(C)CCC1	-5.47% (inactive)
Nc1nc2c(ncn2COC(CO)CO)c(=O)[nH]1	-2.41% (inactive)
CN1CCN(CCCN2c3ccccc3Sc3ccc(Cl)cc32)CC1	-1.93% (inactive)
CNCCCN1c2ccccc2CCc2ccccc21	-1.95% (inactive)
O=C(c1ccc(OCCN2CCCCC2)cc1)c1c(-c2ccc(O)cc2)sc2cc(O)ccc12	2.09% (inactive)
Cn1ccc2cc3c(cc21)CCN3C(=O)Nc1cccnc1	-3.19% (inactive)
CCC1(c2ccccc2)C(=O)NCNC1=O	-2.39% (inactive)
N=c1nc(N2CCCCC2)cc(N)n1O	-3.66% (inactive)
CC1=NS(=O)(=O)c2cc(Cl)ccc2N1	-1.96% (inactive)
Nc1ncn([C@@H]2O[C@H](CO)[C@@H](O)[C@H]2O)c(=O)n1	-7.34% (inactive)
COC(=O)[C@H]1[C@H]2C[C@@H]3c4[nH]c5cc(OC)ccc5c4CCN3C[C@H]2C[C@@H](OC(=O)c2cc(OC)c(OC)c(OC)c2)[C@@H]1OC	-1.51% (inactive)
CN(C)CCCN1c2ccccc2CCc2ccc(Cl)cc21	-1.42% (inactive)
Cc1cn([C@H]2C[C@H](N=[N+]=[N-])[C@@H](CO)O2)c(=O)[nH]c1=O	-0.344% (inactive)
CCN(CC)C(=S)SSC(=S)N(CC)CC	-11.4% (inactive)
CCOC(=O)N1CCC(=C2c3ccc(Cl)cc3CCc3cccnc32)CC1	-0.678% (inactive)
Cn1cnc([N+](=O)[O-])c1Sc1ncnc2nc[nH]c12	-1.08% (inactive)
